Consider 35 molecules from PubChem BioAssay (NCATS).

Results filed as inconclusive are left out. Active and inactive are the calls of the source. Calls come from the whole dose curve; as a rule, active = well fitted curve in the direction sought with a large enough effect; inconclusive = small, poorly fitted or top-dose-only effect, or another doubt; inactive = no such curve, though single readings can be large; an effect the other way counts as inactive or inconclusive.
Potency is the fitted concentration of half-maximal effect.

The first test in a line: qHTS for differential inhibitors of proliferation of Plasmodium falciparum line Dd2 (AID 1882).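 For activity change, negative = inhibition: plate controls were DMSO vehicle for no effect and 0.29 µM artemisinin for full effect.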 Note: nearly all actives have a fitted effect of over 65% in size. The following applies: Potency: Plasmodium falciparum Dd2 proliferation inhibition; series mostly up to 28.7 µM; activity change, negative = inhibition: at the top concentration. The gist of the method:
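Dd2-infected erythrocytes (0.3% parasitemia, 2.5% hematocrit final) incubated with compound 72 h at 37 C, 5% CO2; lysed with saponin/Triton buffer containing SYBR Green I, incubated overnight in the dark, then read by fluorescence (485/535 nm). Normalized to 0.29 uM artemisinin and DMSO.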
For orientation: Quantitative high-throughput screening tests each substance at several concentrations.
In the case of `O=C(Nc1ccccc1)c1cc([N+](=O)[O-])ccc1Cl`, the “activity change, negative = inhibition” value was -19.5% (inactive).

Consider `CC(C)(C=O)Cc1cc(C(C)(C)C)c(O)c(C(C)(C)C)c1`, for which the “activity change, negative = inhibition” value is -15.1% (inactive). Take `CCCCCCCCCCCCCCCCCC(=O)OC(CC(=O)O)C[N+](C)(C)C` (stereo not drawn): the “activity change, negative = inhibition” value was 0.896% (inactive). On to `NC[C@@H]1O[C@H](C23CC4CC(CC(C4)C2)C3)Cc2c1ccc(O)c2O`, for which the Potency was 8.91 µM (active).

With `O=C(Nc1cccc(C(=O)Nc2ccc(S(=O)(=O)O)c3cc(S(=O)(=O)O)cc(S(=O)(=O)O)c23)c1)Nc1cccc(C(=O)Nc2ccc(S(=O)(=O)O)c3cc(S(=O)(=O)O)cc(S(=O)(=O)O)c23)c1`, the “activity change, negative = inhibition” value is -9.02% (inactive). With `CN1CCc2ccccc2Cc2[nH]c3ccccc3c2CC1`, the Potency is 12.6 µM (active).

As for `Cc1ccccc1CNc1ncnc2c1ncn2C1OC(CO)C(O)C1O` (stereo not drawn), the “activity change, negative = inhibition” value was -4.59% (inactive). Regarding `Cc1cc(NC(=O)Nc2ccc3c(ccn3C)c2)sn1`, the “activity change, negative = inhibition” value was -27.2% (inactive). With `O=C(O)[C@@H]1C[C@H](C(=O)O)N1`, the “activity change, negative = inhibition” value was 2.1% (inactive). Turning to `O=C1C(SCCO)=C(SCCO)C(=O)c2ccccc21`, the Potency was 6.31 µM (active). `CCCCCC(O)c1cccc(OCc2ccc3ccccc3n2)c1` (stereo not drawn): the Potency was 7.94 µM (active). `Oc1ccc(C2CNCc3sccc32)cc1O` (stereo not drawn): the Potency is 8.91 µM (active). For `N.N.O=C(O)C1(C(=O)O)CCC1.[Pt]`, the “activity change, negative = inhibition” value is -19.5% (inactive). As to `COc1ccccc1N1CCN(CCCCNS(=O)(=O)c2cccc3c(N(C)C)cccc23)CC1`, the Potency is 10 µM (active). For `O=c1[nH]c2cc(C(F)(F)F)ccc2n1-c1cc(C(F)(F)F)ccc1O`, the Potency was 8.91 µM (active). The same measure, in the same setting: the same measure for `CCCN(CC1CC1)c1nc(C)nc(Nc2c(Cl)cc(Cl)cc2Cl)c1Cl`: 11.2 µM (active). For the molecule `CCCCCCCC/C=C\CCCCCCCC(=O)NCCO`, the Potency is 8.91 µM (active). Take `CO/N=C(\C(=O)N[C@@H]1C(=O)N2C(C(=O)O)=C(COC(C)=O)CS[C@H]12)c1csc(N)n1` (stereo in doubt): the “activity change, negative = inhibition” value is -1.71% (inactive). As for `Ic1ccc(N2CCN(Cc3c[nH]c4ncccc34)CC2)cc1`, the “activity change, negative = inhibition” value was -17.7% (inactive). For the molecule `C#CCN1C(C)=C(C(=O)OC)C(c2cccc([N+](=O)[O-])c2)C(C(=O)OCC)=C1C` (stereo not drawn), the Potency was 12.6 µM (active). Consider `Oc1cc(O)cc(/C=C/c2ccc(O)c(O)c2)c1`, for which the Potency is 12.6 µM (active). The same measure, in the same setting: the same measure for `Fc1ccc(C(OCCCc2cnc[nH]2)c2ccc(F)cc2)cc1`: 8.91 µM (active); for `CC12C(=O)OC(=O)C1(C)C1CCC2O1` (stereo not drawn): 4.47 µM (active). In the case of `N[C@@H](CC(=O)O)C(=O)O`, the “activity change, negative = inhibition” value was 0.466% (inactive). The same measure, in the same setting: the same measure for `Nc1ccn([C@@H]2O[C@H](CO)[C@@H](O)[C@@H]2O)c(=O)n1`: 1.37% (inactive); for `CC(C)Cc1ccc([C@H](C)C(=O)O)cc1`: -11.1% (inactive); for `CN=c1nc(-c2ccccc2)n(-c2ccccc2)s1`: -19.8% (inactive). Same read-out and setting: the same measure for `CN(C)C(N)=NCCC[C@H](N)C(=O)O`: 1.27% (inactive); for `O=c1[nH]c2cc(Cl)c(Cl)cc2[nH]c1=O`: -2.91% (inactive); for `CCN1/C(=C/C(C)=O)Sc2ccc(OC)cc21`: -2.7% (inactive). In the case of `CC[C@@H](C)[C@H]1O[C@]2(CC[C@@H]1C)C[C@@H]1C[C@@H](C/C=C(\C)[C@@H](O[C@H]3C[C@H](OC)[C@@H](O[C@H]4C[C@H](OC)[C@@H](O)[C@H](C)O4)[C@H](C)O3)[C@@H](C)/C=C/C=C3\CO[C@@H]4[C@H](O)C(C)=C[C@@H](C(=O)O1)[C@]34O)O2`, the Potency was 1.78 µM (active).

In the case of `O=C1NC(O)=NC1(c1ccccc1)c1ccccc1`, the “activity change, negative = inhibition” value was -9.02% (inactive). Still for that read-out and setting: the same measure for `O=C(O)CCCC[C@@H]1CCSS1`: 11.2% (inactive).

On to `COc1ccccc1CNCCCCCCNCCCCCCCCNCCCCCCNCc1ccccc1OC`, for which the Potency was 4.47 µM (active). Regarding `NCCCCCCCCCCN`, the “activity change, negative = inhibition” value is -0.959% (inactive).

Another test in a line: qHTS for differential inhibitors of proliferation of Plasmodium falciparum line W2 (AID 1883).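 For activity change, negative = inhibition: 0% = vehicle wells and -100% = control inhibitor wells.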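 Note: parasites grown with compound for 72 h before lysis and staining.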 Conditions: Potency: Plasmodium falciparum W2 proliferation inhibition; series mostly up to 28.7 µM; activity change, negative = inhibition: at the top concentration.
Take `O=C(Nc1ccccc1)c1cc([N+](=O)[O-])ccc1Cl`: the Potency was 12.6 µM (active). For `CC(C)(C=O)Cc1cc(C(C)(C)C)c(O)c(C(C)(C)C)c1`, the “activity change, negative = inhibition” value is -19.4% (inactive).

`CCCCCCCCCCCCCCCCCC(=O)OC(CC(=O)O)C[N+](C)(C)C` (stereo not drawn): the “activity change, negative = inhibition” value is -10.7% (inactive). For the molecule `NC[C@@H]1O[C@H](C23CC4CC(CC(C4)C2)C3)Cc2c1ccc(O)c2O`, the Potency was 2.24 µM (active). With `O=C(Nc1cccc(C(=O)Nc2ccc(S(=O)(=O)O)c3cc(S(=O)(=O)O)cc(S(=O)(=O)O)c23)c1)Nc1cccc(C(=O)Nc2ccc(S(=O)(=O)O)c3cc(S(=O)(=O)O)cc(S(=O)(=O)O)c23)c1`, the “activity change, negative = inhibition” value was -7% (inactive). Take `CN1CCc2ccccc2Cc2[nH]c3ccccc3c2CC1`: the Potency is 5.62 µM (active). As to `Cc1ccccc1CNc1ncnc2c1ncn2C1OC(CO)C(O)C1O` (stereo not drawn), the “activity change, negative = inhibition” value is -10.5% (inactive). For the molecule `Cc1cc(NC(=O)Nc2ccc3c(ccn3C)c2)sn1`, the Potency is 7.94 µM (active). As for `O=C(O)[C@@H]1C[C@H](C(=O)O)N1`, the “activity change, negative = inhibition” value is -1.95% (inactive). Take `O=C1C(SCCO)=C(SCCO)C(=O)c2ccccc21`: the Potency was 10 µM (active). Consider `CCCCCC(O)c1cccc(OCc2ccc3ccccc3n2)c1` (stereo not drawn), for which the Potency is 6.31 µM (active). Still for that read-out and setting: the same measure for `Oc1ccc(C2CNCc3sccc32)cc1O` (stereo not drawn): 11.2 µM (active); for `N.N.O=C(O)C1(C(=O)O)CCC1.[Pt]`: 10 µM (active); for `COc1ccccc1N1CCN(CCCCNS(=O)(=O)c2cccc3c(N(C)C)cccc23)CC1`: 3.55 µM (active).

Regarding `O=c1[nH]c2cc(C(F)(F)F)ccc2n1-c1cc(C(F)(F)F)ccc1O`, the Potency was 7.08 µM (active). For `CCCN(CC1CC1)c1nc(C)nc(Nc2c(Cl)cc(Cl)cc2Cl)c1Cl`, the Potency is 3.16 µM (active). Regarding `CCCCCCCC/C=C\CCCCCCCC(=O)NCCO`, the Potency is 2.51 µM (active). As for `Ic1ccc(N2CCN(Cc3c[nH]c4ncccc34)CC2)cc1`, the Potency was 2.51 µM (active). Consider `C#CCN1C(C)=C(C(=O)OC)C(c2cccc([N+](=O)[O-])c2)C(C(=O)OCC)=C1C` (stereo not drawn), for which the Potency was 4.47 µM (active). Take `Oc1cc(O)cc(/C=C/c2ccc(O)c(O)c2)c1`: the Potency is 10 µM (active). Take `Fc1ccc(C(OCCCc2cnc[nH]2)c2ccc(F)cc2)cc1`: the Potency was 0.794 µM (active). As to `CC12C(=O)OC(=O)C1(C)C1CCC2O1` (stereo not drawn), the Potency was 2.51 µM (active). `N[C@@H](CC(=O)O)C(=O)O`: the “activity change, negative = inhibition” value was -27.9% (inactive). Same read-out and setting: the same measure for `Nc1ccn([C@@H]2O[C@H](CO)[C@@H](O)[C@@H]2O)c(=O)n1`: -1.48% (inactive).

In the case of `CC(C)Cc1ccc([C@H](C)C(=O)O)cc1`, the “activity change, negative = inhibition” value was -6.08% (inactive).

On to `CN=c1nc(-c2ccccc2)n(-c2ccccc2)s1`, for which the Potency is 10 µM (active).

Turning to `CN(C)C(N)=NCCC[C@H](N)C(=O)O`, the “activity change, negative = inhibition” value was -7.93% (inactive).

As to `O=c1[nH]c2cc(Cl)c(Cl)cc2[nH]c1=O`, the Potency is 3.55 µM (active).

On to `CCN1/C(=C/C(C)=O)Sc2ccc(OC)cc21`, for which the Potency was 14.1 µM (active). In the case of `CC[C@@H](C)[C@H]1O[C@]2(CC[C@@H]1C)C[C@@H]1C[C@@H](C/C=C(\C)[C@@H](O[C@H]3C[C@H](OC)[C@@H](O[C@H]4C[C@H](OC)[C@@H](O)[C@H](C)O4)[C@H](C)O3)[C@@H](C)/C=C/C=C3\CO[C@@H]4[C@H](O)C(C)=C[C@@H](C(=O)O1)[C@]34O)O2`, the Potency is 1 µM (active). `O=C1NC(O)=NC1(c1ccccc1)c1ccccc1`: the “activity change, negative = inhibition” value was -12.1% (inactive).

In the case of `O=C(O)CCCC[C@@H]1CCSS1`, the “activity change, negative = inhibition” value is 29.8% (inactive).

Take `COc1ccccc1CNCCCCCCNCCCCCCCCNCCCCCCNCc1ccccc1OC`: the Potency was 1 µM (active).
